Source: PubChem (National Center for Advancing Translational Sciences (NCATS))
Shown are actives, neighbours in structure and some others; about 2% of the full set was active somewhere.
HttQ103 aggreg: mutant huntingtin aggregation inhibition. PC12 HttQ103-GFP aggregates, Acumen cytometry, 40 h. AID 1688. Potency, µM (titrated, usually from 46.1 µM), for inactives: top-dose activity change, negative = inhibition, most hits filed as inhibitors. 220,000 compounds, 1.1% hits; note: potency is the fitted concentration of half-maximal effect; % is set by controls: 0 for no effect and ±100 for the full control effect; nearly all actives have a fitted effect of over 60% in size
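Steps: seed 1500 PC12 HTTQ103-GFP cells/well; add tebufenozide, 100 nM final; add compound titration; add ATPLite reagent; quantify GFP aggregates by laser scanning cytometry.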
TexasRed fluor: alters Texas Red total fluorescence, flagging assay interference; TRb/SRC2 Texas Red total fluorescence interference; Potency, µM (top dose mostly 106 µM), without a hit: at the top dose fluorescence change, negative = quenching; 280,000 compounds, 0.29% hits; active = well fitted curve in either direction with a large enough effect; inconclusive = small, poorly fitted or top-dose-only effect; note: potency is the fitted concentration of half-maximal effect; % is set by controls: 0 for no effect and ±100 for the full control effect
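Human TRb ligand-binding domain at 0.6 uM with 20 nM Texas Red SRC2 peptide in Tris buffer containing 1 uM T3 and 5% DMSO, incubated with compound 5 h at ambient temperature. Total fluorescence (555/632 nm) calculated as parallel + 2 × perpendicular.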
TRb SRC2 PPI: disrupts binding of human TR beta to SRC2; TRbeta-SRC2 peptide binding, fluorescence polarization; receptor liganded with 1 µM T3; 280,000 compounds, 0.065% hits; P10828; Potency, µM (doses to about 106 µM), inactives show top-dose activity change, negative = inhibition, actives largely listed as inhibitors;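 note: potency is the fitted concentration of half-maximal effect; plate controls were bound peptide for no effect and peptide without receptor for full effect; nearly all actives have a fitted effect of over 50% in size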
Target sequence (P10828 whole entry, looked up): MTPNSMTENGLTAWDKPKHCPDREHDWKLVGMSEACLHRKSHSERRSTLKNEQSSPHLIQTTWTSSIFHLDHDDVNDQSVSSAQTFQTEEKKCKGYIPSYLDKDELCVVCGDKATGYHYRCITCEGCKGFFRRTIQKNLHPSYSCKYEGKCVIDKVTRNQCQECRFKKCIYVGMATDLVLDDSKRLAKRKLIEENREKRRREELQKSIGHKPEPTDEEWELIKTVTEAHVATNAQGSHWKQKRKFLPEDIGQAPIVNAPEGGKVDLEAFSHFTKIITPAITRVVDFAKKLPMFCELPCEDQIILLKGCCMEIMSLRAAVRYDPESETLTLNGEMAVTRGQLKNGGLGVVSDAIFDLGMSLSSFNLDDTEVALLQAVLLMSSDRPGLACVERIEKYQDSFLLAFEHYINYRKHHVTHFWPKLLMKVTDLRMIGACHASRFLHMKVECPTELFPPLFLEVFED
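Human TRb ligand-binding domain (0.6 uM) is mixed with 20 nM Texas Red SRC2 peptide and 1 uM T3; after compound addition and 5 hr at ambient temperature, polarization is measured and normalized to unbound and bound controls.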
FBPA coupling cs: counter-screen for Giardia aldolase inhibitors: coupling enzyme system; 290,000 compounds, 0.67% hits; coupling enzyme system counterscreen, AmpLite Red fluorescence; activity change, negative = inhibition, % at 58.2 µM, hits read low; in the data active = activity change below about -30%; note: % is set by controls: 0 for no effect and ±100 for the full control effect
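First, compound is pin-transferred into glyceraldehyde-3-phosphate coupling-enzyme reagent at 57.5 uM final and held 10 min at RT. Next, substrate, coupling system and AmpLite Red are added. After 20 min RT, fluorescence (525/598 nm) is read.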
HTT cytoprotect: Huntington cell model cytoprotection by ATP luminescence. PC12 HTT-Q103 induced, cytoprotection, ATP luminescence, 40 h. Potency, µM (highest dose often 56.4 µM), for inactives: cytoprotection (ATP increase), actives largely listed as activators. 230,000 compounds, 0.14% hits. AID 1471; note: potency is the fitted concentration of half-maximal effect; % of control where 0% means no effect; nearly all actives have a fitted effect of over 45% in size
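Cells were plated at 1500 per well in phenol red-free DMEM with 5% equine and 5% calf serum. Tebufenozide (100 nM final) and compounds were added, then ATPlite reagent, and luminescence was read.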
JMJD2E inh: JMJD2E (human) inhibition. B2RXH2. JMJD2E catalytic domain, FDH-coupled NADH fluorescence (FDH is formaldehyde dehydrogenase). Potency, µM (series often up to 57.1 µM), inactives show at the highest dose activity change, negative = inhibition, usual class: inhibitors. 230,000 compounds, 1.6% hits. AID 2147; active = well fitted inhibition curve with a large enough effect, not every such curve was filed as active; inconclusive = small, poorly fitted or top-dose-only effect, or another doubt; inactive = no such curve, though single readings can be large or run the other way;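 note: potency is the fitted concentration of half-maximal effect; 0% = wells with enzyme and -100% = buffer wells without enzyme; nearly all actives have a fitted effect of over 50% in size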
Numbers without * were called inactive; ? = inconclusive; nt = no result shown; [ ] = dose if it differs, or a comment. Unless noted, calls come from the whole dose curve; as a rule, active = well fitted curve in the direction sought with a large enough effect; inconclusive = small, poorly fitted or top-dose-only effect, or another doubt; inactive = no such curve, though single readings can be large; an effect the other way counts as inactive or inconclusive.

SMILES	HttQ103 aggreg	TexasRed fluor	TRb SRC2 PPI	FBPA coupling cs	HTT cytoprotect	JMJD2E inh
Cc1ccc(-c2c(C)n3c4c(=O)n(C)c(=O)n(C)c4nc3n2-c2cccc(O)c2)cc1	nt	11µM*[quencher]	-6%	nt	nt	nt
COc1ccc(S(=O)(=O)N2CCN(c3cc(-c4ccccc4)nc4ncnn34)CC2)cc1	13µM*	3%	2%	2	4%[10 µM]	?
CN(C)c1ccc(N2CN=C3SCC(=O)N3C2)cc1	?	?	16µM*	-51*	-51%	?
C=C(C)C(=O)OCCOCC	nt	?	-9%	1	nt	nt
Nc1nc2c(ncn2C2CC(O)C(CO)O2)c(=O)[nH]1 (centres undefined)	nt	-13%	4%	-1	nt	-5%
COC(=O)C1=NOC2(C=C(Br)C(OC)=C(Br)C2=O)C1 (centres undefined)	nt	-1%[11.2 µM]	6%[11.2 µM]	2	?	nt
COCCn1c(C)cc(O)c(C(c2ccccc2)N2CCN(c3ccc(F)cc3)CC2)c1=O (centres undefined)	nt	2%	7%	nt	nt	nt
Cc1ccc(Cn2c(SCc3ccc(C(=O)NC4CCCCC4)cc3)nc3ccncc32)cc1	nt	-13%	5%	nt	nt	nt
CCCCOc1ccc(C(=O)C(CN2CCOCC2)c2ccccc2)cc1 (centres undefined)	36%[9.22 µM]	-2%	?	-1	nt	-4%
CCCCCc1ccc(S(=O)(=O)NCCc2ccncc2)cc1	11µM*	-2%	0%	1	-8%	-6%
Cc1cccc(NC(=O)CSc2nc3c(c(=O)[nH]2)CN(Cc2ccc4c(c2)OCO4)CC3)c1C	nt	-1%	-1%	nt	nt	nt
C=Cc1ccc(N=Cc2c(O)ccc3ccccc23)cc1	nt	nt	nt	-30*	nt	nt
C=C(C)C(=O)OCCC[Si](OC)(OC)OC	nt	3%[201 µM]	2%[201 µM]	nt	nt	nt
CC(=O)NC(c1cccs1)c1cc([N+](=O)[O-])c2cccnc2c1O (centres undefined)	3.2µM*	-7%	-2%	-25	-56%[10 µM]	8.9µM*
O=C(NNc1ccccc1Br)C(=O)n1ccc2ccccc21	2%	-7%	-1%	3	3.5µM*	4%
COc1ccc(S(=O)(=O)Cc2ccc(C(=O)N3CCN(c4cc(Cl)ccc4C)CC3)o2)cc1	18µM*	-4%	1%	-4	27%	-8%
Cc1sc2nc(C3CC3)nc(SCC(=O)N3CCCc4ccccc43)c2c1C	-30%	0%	-7%	1	-9%[10 µM]	5%
Oc1ccccc1/C=N/Nc1nn[nH]n1	-2%[9.22 µM]	-7%	-5%	-4	15%[10 µM]	?
O=C(CNC(=O)c1ccccc1Br)N/N=C/c1cc(Br)ccc1O	3.5µM*	0%	-3%	0	-152%	?
Cc1ccc(NC(=S)Nc2ccccn2)cc1C	-14%[9.22 µM]	-5%	-2%	1	-6%[10 µM]	-1%
Cc1c(C(=O)Nc2ccccc2)sc2nc(-c3cc4ccccc4oc3=O)[nH]c(=O)c12	nt	282µM*[quencher]	-2%	nt	nt	nt
COc1ccc(N(C)C(=O)c2cc(S(=O)(=O)N3CCc4ccccc43)cn2C)c(OC)c1	nt	0.016µM*[quencher]	-20%	nt	nt	nt
CN1CCN(C2=C(NS(=O)(=O)c3ccccc3)C(=O)c3ccccc3C2=O)CC1	nt	nt	nt	-46*	nt	nt
CC(C)Cc1nn2c(=O)cc(COC(=O)c3cccc(NC(=O)c4cccs4)c3)nc2s1	nt	-2%	-3%	nt	nt	nt
COc1ccc(CCNc2ncnc3c2oc2ccccc23)cc1OC	2µM*	-1%	-3%	-9	-44%	-6%
COc1ccccc1CNC(=O)c1ccc(N2CCCC2)c(NC(=O)NCCC(C)C)c1	nt	-3%	1%	nt	nt	nt
O=C(c1ccc2c(c1)N(Cc1ccc(F)cc1)C(=O)c1ccccc1S2(=O)=O)N1CCCCCC1	nt	-32%	0%	nt	nt	nt
Cc1cccc(-c2nnc3sc(-c4ccccc4C)nn23)c1	11µM*	1%	7%	-1	-31%[0.074 µM]	-7%
